Compound activity as filed in PubChem BioAssay.
Compounds with a hit are over-represented: about 2.4% of the library has one in this group of screens.
A549 tox-1: kills or reduces viability of A549 cells in Nrf2 counter-screen; A549 ARE-Fluc cells, CellTiter-Fluor viability, 18-24 h; Potency, µM (series often up to 46 µM), for inactives: at the top dose activity change, negative = cytotoxicity, actives largely listed as inhibitors; 0.16% of 390,000 active; AID 504648; also: % is scaled to controls: 0 for no effect and ±100 for the full control effect
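A549 ARE-Fluc cells in 5% FBS OPTI-MEM, 5000 cells/well, rested 2 h then exposed to compounds in concentration-response for 18-24 h at 37 °C. Viability by CellTiter-Fluor fluorescence (Ex 405/Em 525) after 30 min; luciferase luminescence (BugLite, 15 min, RT) read afterwards.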
Nrf2 inh: Nrf2 pathway inhibition | A549 ARE-Fluc reporter, luciferase luminescence, 18-24 h | Potency, µM (highest dose often 46 µM), without a hit: at the highest dose activity change, negative = inhibition, actives largely listed as inhibitors | 2.1% of 360,000 active; also: % is scaled to controls: 0 for no effect and ±100 for the full control effect; nearly all actives have a fitted effect of over 60% in size
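In this cell-based qHTS, ARE-driven firefly luciferase in A549 cells reports Nrf2 activity; the luminescent signal after BugLite lysis is the measured value, with a prior CellTiter-Fluor read for cell health.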
Epigenetic derep: epigenetic control regulation, reporter derepression; murine LDR cells, GFP reporter derepression, 30 h; Potency, µM (doses to about 53.9 µM), for inactives: at the top dose GFP activation, most hits filed as activators; 0.2% of 280,000 active; AID 1865; also: % of control where 0% means no effect; nearly all actives have a fitted effect of over 60% in size
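GFP-positive cell count by laser-scanning cytometry (objects 20–120 um) after 30 h, 37 C compound exposure of murine LDR cells; reporter is CMV-GFP integrated at a silenced locus, inducible by HDAC or DNMT inhibitors.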
Nrf2 activator: Nrf2 pathway activation; AREc32 ARE-luciferase reporter (MCF7-derived line), luminescence, 24 h; AID 624171; Potency, µM (titrated, usually from 46.1 µM), for the others: top-dose activation, usual class: activators; 0.31% of 410,000 active; also: % of control where 0% means no effect; nearly all actives have a fitted effect of over 65% in size
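Reporter line AREc32 (ARE-Fluc), seeded overnight in OPTI-MEM with 5% FBS; compound pin-transferred, 24 hr at 37 deg C, 5% CO2; luminescent read-out.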
PINK1 expr mod: modulators of PINK1 expression; PINK1 immunofluorescence, high-content cytometry, 24 h; Potency, µM (series often up to 76.6 µM), for the others: top-dose activation (PINK1 increase), actives largely listed as activators; 0.2% of 410,000 active; AID 624263; active = well fitted activation curve with a large enough effect; inconclusive = small, poorly fitted or top-dose-only effect; cell line not stated here; also: % of control where 0% means no effect; nearly all actives have a fitted effect of over 65% in size
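Decision-based qHTS: stable cells, 24 h exposure to five compound concentrations, CCCP as control. Fixed cells stained for PINK1 plus nuclear, mitochondrial and cell markers, cytometer read.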
FLuc counter 3: firefly luciferase inhibition, Nrf2 hit validation; Potency, µM (top dose mostly 57.5 µM), inactives show at the top dose activity change, negative = inhibition, actives largely listed as inhibitors; shares compounds with Nrf2 inh; purified firefly luciferase, luminescence inhibition; 4% of 1,400 active; also: % is scaled to controls: 0 for no effect and ±100 for the full control effect; nearly all actives have a fitted effect of over 65% in size
Target sequence (P08659 whole entry, looked up): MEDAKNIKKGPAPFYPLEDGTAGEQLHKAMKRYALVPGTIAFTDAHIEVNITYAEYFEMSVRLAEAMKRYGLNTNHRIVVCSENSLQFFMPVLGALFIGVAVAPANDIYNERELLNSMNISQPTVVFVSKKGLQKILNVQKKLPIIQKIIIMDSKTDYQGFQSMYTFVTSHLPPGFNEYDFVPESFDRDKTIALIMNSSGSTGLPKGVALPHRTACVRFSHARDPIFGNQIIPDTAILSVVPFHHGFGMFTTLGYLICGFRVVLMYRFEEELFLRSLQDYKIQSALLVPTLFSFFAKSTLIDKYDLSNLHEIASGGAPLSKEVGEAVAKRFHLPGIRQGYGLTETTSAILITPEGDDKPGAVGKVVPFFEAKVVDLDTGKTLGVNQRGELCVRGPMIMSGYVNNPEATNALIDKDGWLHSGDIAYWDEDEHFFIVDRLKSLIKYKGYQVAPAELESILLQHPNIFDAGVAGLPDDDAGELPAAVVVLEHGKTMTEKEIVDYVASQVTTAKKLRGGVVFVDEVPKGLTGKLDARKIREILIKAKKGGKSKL
A549 tox-2: counter-screen for Nrf2 inhibitors: cytotoxicity in A549 ARE cells | Potency, µM (doses to about 46.1 µM), inactives show at the highest dose activity change, negative = cytotoxicity, usual class: inhibitors | shares compounds with Nrf2 inh | 2% of 1,400 active | A549 ARE-Fluc cells, cytotoxicity counterscreen;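 also: cells exposed to compounds for 18 to 24 hours; % is scaled to controls: 0 for no effect and ±100 for the full control effect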
Nrf2 ARE inh: reduces Nrf2 ARE reporter signal in A549 cells | shares compounds with Nrf2 inh | A549 ARE-firefly luciferase reporter, luminescence | Potency, µM (top dose mostly 46.1 µM), for the others: at the top dose activity change, negative = inhibition, actives largely listed as inhibitors | 74% of 1,400 active | AID 720524; also: % is scaled to controls: 0 for no effect and ±100 for the full control effect; nearly all actives have a fitted effect of over 65% in size
Starred values were filed as active, the others as inactive; ? = inconclusive; . = no result shown; [ ] = remark or other dose. Unless noted, calls follow the shape of the dose curve; as a rule, active = well fitted curve in the direction sought with a large enough effect; inconclusive = small, poorly fitted or top-dose-only effect, or another doubt; inactive = no such curve, though single readings can be large; an effect the other way counts as inactive or inconclusive. Potency is read from the fitted curve at half-maximal effect.

SMILES	A549 tox-1	Nrf2 inh	Epigenetic derep	Nrf2 activator	PINK1 expr mod	FLuc counter 3	A549 tox-2	Nrf2 ARE inh
C[C@@]12CC(=O)[C@H]3[C@@H](CCC4=CC(=O)CC[C@]43C)[C@H]1CCC2=O	.	.	11%[16.9 µM]	.	.	.	.	.
O=c1[nH]/c(=C\c2ccc(N(CCCl)CCCl)cc2)c(=O)[nH]/c1=C\c1ccc(N(CCCl)CCCl)cc1	.	.	.	.	1%	.	.	.
CCOC(=O)c1ncn2c1CN(C)C(=O)c1cc(F)ccc1-2	-8%	2.1µM*	0%	0%	.	3%	-8%	7.3µM*
CC(=O)OC1C(=O)OCC23CCC4(C)OC4C2OC2CC(OC(=O)C=CC=CC(=O)OCCC1C)C3(C)C21CO1 (stereo not drawn)	.	0.016µM*	.	-1%	-7%	3%	.	0.012µM*
CC1=C(N2CC2)C(=O)C(CO)=C(N2CC2)C1=O	9.2µM*	0.52µM*	.	-3%	2%	2%	-10%	1.6µM*
CSCC[C@H](NC(=O)[C@H](Cc1ccccc1)NC(=O)CNC(=O)CNC(=O)[C@@H](N)Cc1ccc(O)cc1)C(=O)O	.	.	1%	.	.	.	.	.
C[n+]1ccc(-c2ccccc2)c2ccccc21	-15%	1.5µM*	.	1%	0%	0%	-1%	.
C[C@H](NC(=O)[C@@H](N)Cc1ccc(O)cc1)C(=O)N[C@@H](Cc1ccccc1)C(=O)NCC(=O)N[C@@H](Cc1ccc(O)cc1)C(=O)N1CCC[C@H]1C(=O)N[C@@H](CO)C(N)=O	.	.	0%	.	.	.	.	.
CC(=O)c1ccc(NC(=O)CSc2nc(=O)cc(N)n2-c2ccccc2)cc1	2%	?	3%	4%	-1%	.	.	.
NNC(=O)c1nc[nH]c1C(=O)Nc1ccc(Cl)cc1C(=O)c1ccccc1	13%	19%	.	0%	3%	.	.	.
CC(C)(C)OC(=O)NCc1ccc(CNC(=O)c2nc[nH]c2C(=O)NCc2ccc(CNC(=O)OC(C)(C)C)cc2)cc1	3%	6.5µM*	.	5%	1%	3%	-13%	13µM*
O=C1c2ccccc2C(=O)c2ccccc21	.	.	6%	.	.	.	.	.
CCC(=NCCc1c[nH]c2ccccc12)c1c(O)n(C)c(=O)n(C)c1=O	?	9.2µM*	-1%	3%	2%[38.3 µM]	2%	-1%	.
CCC(=NCCc1c[nH]c2ccccc12)c1c(O)n(-c2ccc(C)cc2)c(=O)[nH]c1=O	?	?	0%	2%	1%	.	.	.
c1ccc2c(c1)[IH]c1ccccc1-2	9.2µM*	0.23µM*	.	-3%	0%	2%	-3%	?
CCC(=NC(C)c1ccccc1)c1c(O)n(C)c(=O)n(C)c1=O (stereo not drawn)	-16%	5.8µM*	-1%	3%	1%[38.3 µM]	2%	-8%	7.3µM*
CC1=CC2OC3CC4OC(=O)C=CC=CC(C(C)O)OCC(O)C(C)CC(=O)OCC2(CC1O)C4(C)C31CO1 (stereo not drawn)	.	0.058µM*	.	-2%	-1%	-13%	.	0.052µM*
COC(=O)C12OCC34C(CC5C(C)=C(O)C(=O)CC5(C)C3C(O)C1O)OC(=O)C(OC(=O)/C=C(\C)C(C)C)C24 (stereo not drawn)	0.29µM*	0.058µM*	.	-2%	-7%	0%	-12%	1.2µM*
CC1=CC2OC3CC4OC(=O)C=CC=CC(=O)OCCC(C)C(O)C(=O)OCC2(CC1O)C4(C)C31CO1 (stereo not drawn)	.	0.073µM*	.	-1%	1%	-11%	.	3.7µM*
C#CCCC[C@@H]1OC(=O)CNC(=O)C([C@@H](C)CC)NC(=O)[C@@H]2CCCN2C(=O)C([C@@H](C)CC)OC(=O)[C@H](Cc2ccccc2)N(C)C(=O)[C@H](C(C)C)NC(=O)C1(C)C (stereo partly drawn)	.	.	.	-2%	2%	.	.	.
CCC1(O)C(=O)OCc2c1cc1n(c2=O)Cc2cc3cc(O)ccc3nc2-1 (stereo not drawn)	14%	2.3µM*	.	-2%	4%	-8%	12%	0.41µM*
CCS(=O)(=O)Nc1ccc(C2=NN(C(=O)c3ccco3)C(c3ccc(Cl)o3)C2)cc1 (stereo not drawn)	-3%	?	.	7%	0%	.	.	.
COc1ccc(CN2CCN(C(=O)Cn3c(=O)oc4cc(Cl)ccc43)CC2)c(OC)c1OC	?	2.9µM*	.	5%	5%	-1%	-9%	?
COC(COC(N)=O)C1=C(N2CC2)C(=O)C(C)=C(N2CC2)C1=O (stereo not drawn)	10µM*	2.1µM*	.	3%	-2%	-2%	-11%	0.058µM*
CC[C@@]1(O)C(=O)OCc2c1cc1n(c2=O)Cc2cc3ccccc3nc2-1	-14%	2.1µM*	1%	.	-1%	2%	?	0.46µM*
SMILES	A549 tox-1	Nrf2 inh	Epigenetic derep	Nrf2 activator	PINK1 expr mod	FLuc counter 3	A549 tox-2	Nrf2 ARE inh
O=C(CI)c1ccc(Cl)cc1	.	.	.	.	1%	.	.	.
Cc1cc(NC(=O)c2cc(-c3cccc(Cl)c3)on2)nn1Cc1ccc(Cl)cc1	-3%	2.6µM*	-2%	-1%	0%	-2%	-14%	21µM*
CCC(C)C1NC(=O)C(NC(=O)C(CC(C)C)N(C)C(=O)C2CCCN2C(=O)C(C)O)C(C)OC(=O)C(Cc2ccc(OC)cc2)N(C)C(=O)C2CCCN2C(=O)C(CC(C)C)NC(=O)[C@H](C)C(=O)[C@H](C(C)C)OC(=O)CC1O (stereo partly drawn)	0.037µM*	0.0073µM*	.	-1%	-6%	2%	?	0.01µM*
COC12C(COC(N)=O)C3=C(C(=O)C(C)=C(N)C3=O)N1CC1C2N1C (stereo not drawn)	-23%	0%	-1%	2%	-1%	.	.	.
CC(c1nccs1)N(C)C(=O)c1cn(Cc2cccc3ccccc23)nn1 (stereo not drawn)	1%	?	.	-1%	3%	.	.	.
COC(C)C(O)(C(=O)OC1=CCN2CC[C@H](O)[C@H]12)C(C)C (stereo partly drawn)	.	.	-5%	.	.	.	.	.
CC12CC(=O)C3C(CCC4CC(=O)C=CC43C)C1CCC2=O (stereo not drawn)	-12%	3.3µM*	.	0%	6%	2%	-15%	2.6µM*
